In the supplement of paper PMC11482750:
± gives the standard deviation of the averaged measurements.

Tests used:
Assay in all cases: control-subtracted net OSN firing rate; higher = stronger neuronal activation
Conditions in all cases: odorant dilution (vol/vol): 1/100
allyl isothiocyanate = compound: C=CCN=C=S [allyl isothiocyanate]
In short: (§1)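 Single sensillum recordings were taken from palp or antennal olfactory sensory neurons of 1–5-day-old fed females of Scaptomyza species or of D. melanogaster wild-type, mutant or at1 empty-neuron lines expressing Or42a homologs. Odorants (1:100 vol/vol in mineral oil or dimethyl sulfoxide) were pulsed for 1 s into 16 ml/min filtered air. Replicate means are given of spikes counted over 0.5 s from 0.2 s after onset, after background subtraction, doubling and solvent correction.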

isobutyl isothiocyanate = compound: CC(C)CN=C=S [isobutyl isothiocyanate]
In short: as §1

sec-butyl isothiocyanate = compound: CCC(C)N=C=S [sec-butyl isothiocyanate]
In short: as §1

cinnamaldehyde = compound: O=C/C=C/c1ccccc1 [cinnamaldehyde]
In short: as §1

phenethyl isothiocyanate = compound: S=C=NCCc1ccccc1 [phenethyl isothiocyanate]
In short: as §1

butyl isothiocyanate = compound: CCCCN=C=S [butyl isothiocyanate]
In short: as §1

Row | Target | control-subtracted net OSN firing rate (allyl isothiocyanate) [spikes/s] | control-subtracted net OSN firing rate (isobutyl isothiocyanate) [spikes/s] | control-subtracted net OSN firing rate (sec-butyl isothiocyanate) [spikes/s] | control-subtracted net OSN firing rate (cinnamaldehyde) [spikes/s] | control-subtracted net OSN firing rate (phenethyl isothiocyanate) [spikes/s] | control-subtracted net OSN firing rate (butyl isothiocyanate) [spikes/s]
1 | Canton-S (D. melanogaster) pb1a | 134 ± 36 | 0.222 ± 8.7 | 3.56 ± 4.9 | 7.11 ± 7.2 | 2 ± 9.3 | 
2 | S. pallida pb2a-like | 9 ± 9.5 | 5.33 ± 6.4 | 10.7 ± 9.5 | 6.67 ± 4.8 | 3.67 ± 4.6 | 
3 | Or67dGal4, UAS-Sfla Or42a2 at1 | 39.7 ± 29 | -2 ± 3.1 | -1.71 ± 6.6 |  |  | 
4 | S. montana pb2b-like | 2 ± 4.2 | 3.67 ± 5.3 | 4.33 ± 6.2 | 6.67 ± 12 | -4.33 ± 4.8 | 
5 | Canton-S (D. melanogaster) pb3b | -3.33 ± 8.2 | -1.5 ± 9.8 | 1.33 ± 7 | -1.67 ± 8.6 | 0 ± 11 | 
6 | S. montana pb3b-like | 3 ± 7.9 | -0.667 ± 7.8 | 3.67 ± 6.9 | -1.67 ± 8.2 | -2.33 ± 8.7 | 0.333 ± 6.1
7 | Canton-S (D. melanogaster) pb3a | 7.56 ± 4.9 | 1.5 ± 6 | 3.67 ± 8 | 0 ± 8.4 | 1.17 ± 5.8 | 
8 | S. flava pb2a-like | -1.67 ± 6.9 | 0.667 ± 5.8 | 3 ± 7.8 | 0 ± 6.2 | -0.667 ± 5.8 | 
9 | S. montana pb3a-like | 9.67 ± 6.5 | 5 ± 8.5 | 1 ± 7.9 | -2.67 ± 16 | 2.33 ± 10 | 
10 | S. montana pb1b-like | -19 ± 14 | -18 ± 11 | -8.33 ± 9.7 | 4 ± 5.4 | 3.67 ± 2.9 | 
11 | S. pallida pb1b-like | -11 ± 11 | -8.67 ± 14 | -1 ± 13 | 4.67 ± 8.6 | -11 ± 11 | 
12 | S. flava pb3a-like | 6 ± 8.3 | 4.67 ± 6.8 | 0.333 ± 11 | -2 ± 10 | 3.33 ± 9.1 | 
13 | S. hsui pb3b-like | -2.67 ± 4.5 | -1.33 ± 3.9 | -3 ± 1.7 | 2.67 ± 15 | -3 ± 5.8 | 
14 | Canton-S (D. melanogaster) pb2b | -1.54 ± 9 | -0.286 ± 8.4 | 0.571 ± 8.4 | 5.14 ± 12 | -1.14 ± 8.4 | 
15 | S. pallida pb2b-like | 2.33 ± 5.3 | 6 ± 4 | 8.33 ± 3.4 | 8.33 ± 7.4 | 4.33 ± 5.8 | 
16 | S. flava pb1a-like | 123 ± 14 | 107 ± 32 | 30.3 ± 26 | 16.7 ± 17 | -4 ± 3.8 | 
17 | Canton-S (D. melanogaster) pb1b | -8.93 ± 11 | 1.33 ± 9.2 | -0.667 ± 9.4 | 2.67 ± 9.5 | -4.44 ± 6.8 | 
18 | S. flava pb1b-like | -21 ± 16 | -26.3 ± 24 | -2.33 ± 32 | 1.33 ± 17 | 3 ± 8.8 | 

Row | Target | control-subtracted net OSN firing rate (allyl isothiocyanate) [spikes/s] | control-subtracted net OSN firing rate (isobutyl isothiocyanate) [spikes/s] | control-subtracted net OSN firing rate (sec-butyl isothiocyanate) [spikes/s] | control-subtracted net OSN firing rate (cinnamaldehyde) [spikes/s] | control-subtracted net OSN firing rate (phenethyl isothiocyanate) [spikes/s] | control-subtracted net OSN firing rate (butyl isothiocyanate) [spikes/s]
19 | S. hsui pb1b-like | -15 ± 6.4 | -3.33 ± 8.7 | 4.33 ± 7.4 | 6 ± 16 | -3 ± 7.1 | 
20 | Or67dGal4, UAS-Dmel Or42a at1 | 94.3 ± 58 | 5.33 ± 7.7 | 4.33 ± 11 |  |  | 
21 | S. pallida pb3b-like | -5.67 ± 14 | -4 ± 7.9 | 5.33 ± 17 | -6.67 ± 18 | -5.67 ± 15 | 
22 | S. flava pb3b-like | 2 ± 14 | -3.67 ± 24 | -3.33 ± 16 | 4.33 ± 16 | 1.33 ± 4.3 | 
23 | Or67dGal4, UAS-Spal Or42a at1 | 201 ± 39 | 42.2 ± 14 | 22.8 ± 9.7 |  |  | 
24 | S. montana pb1a-like | 126 ± 16 | 110 ± 18 | 48.3 ± 20 | 17 ± 9 | 4.67 ± 7.9 | 
25 | Canton-S (D. melanogaster) pb2a | 1.69 ± 6.9 | 1.43 ± 7.3 | 5.43 ± 6.9 | 4.29 ± 8.4 | 0 ± 5 | 
26 | S. hsui pb2a-like | -2 ± 4.7 | 2 ± 7.3 | 2 ± 4.7 | 2.67 ± 8.2 | 0.333 ± 5 | 
27 | S. flava pb2b-like | -0.333 ± 12 | -4.33 ± 14 | -0.333 ± 6.4 | -1.33 ± 7.1 | 4 ± 15 | 
28 | Or67dGal4, UAS-Sfla Or42a4 at1 | 131 ± 22 | 87 ± 27 | 29.7 ± 21 |  |  | 
29 | S. pallida pb3a-like | -6.33 ± 7 | -5.67 ± 5.8 | -5 ± 14 | 1 ± 8.3 | -4.33 ± 8.1 | 
30 | S. hsui pb1a-like | 124 ± 17 | 10 ± 5.1 | 8.67 ± 7.3 | 12.7 ± 16 | 3.67 ± 8.9 | 
31 | S. hsui pb3a-like | 0 ± 12 | -4.33 ± 7.9 | -2 ± 10 | 6.33 ± 9.9 | -4.67 ± 13 | 
32 | Or67dGal4, UAS-Sfla Or42a3 at1 | 127 ± 27 | 77.7 ± 25 | 29.4 ± 17 |  |  | 
33 | S. hsui pb2b-like | 0.667 ± 4.1 | 7 ± 8.2 | 5.33 ± 6.3 | 11 ± 9.8 | -0.333 ± 6 | 
34 | S. pallida pb1a-like | 109 ± 21 | 26 ± 12 | 17.3 ± 13 | 19.3 ± 13 | 3 ± 4.3 | 
35 | S. montana pb2a-like | 0.667 ± 4.1 | 1.67 ± 4.5 | 3 ± 10 | 13.7 ± 10 | 2.67 ± 4.3 | 
